Bioassay records deposited in PubChem by several laboratories.
Most compounds without a hit are left out; they make up all but 5.4% or so of the library.
NR0B1 inh: inhibitors of human orphan nuclear receptor DAX1 (NR0B1); P51843; HEK293 Gal4-DAX1 luciferase reporter, luminescence; inhibition, % at 6.75 µM; actives 0.99% (n = 340,000);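 active = inhibition above the mean over all tested compounds plus 3 SD, cut at about 4.2% in these data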;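 also: 0% = DAX1-transfected cells with DMSO and 100% = empty-vector control cells with DMSO; inhibition shows as a rise in luminescence from relieved DAX1 repression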
GAA850 FXN act: frataxin GAA850 promoter activation. activation, % at 6 µM. HEK293 lucGAA850 FXN promoter luciferase reporter, 24 h; percent of 10 µM SAHA response. actives 0.56% (n = 360,000);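 active = activation above the average of all compounds screened plus 3 SD, cutoff fixed separately per campaign, cut at about 7.5% in these data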;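 also: 0% = DMSO wells and 100% = 10 µM SAHA wells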
AHR act: activates the human aryl hydrocarbon receptor | P35869 | AHR-responsive luciferase reporter cells, luminescence | activation, % at 5 µM | actives 2.5% (n = 320,000) | AID 2796; in the data active = activation above about 47%;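 also: 0% = vehicle wells and 100% = reference agonist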
HSF-1 act: increases HSF-1 driven luciferase reporter signal; NIH3T3-HGL HSF-1 luciferase reporter, MG132, 8 h; 100% = twice DMSO control signal; actives 1.7% (n = 300,000); activation, % at 9 µM; AID 504408;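 active = mean replicate activation of at least 50% with a set share of replicates each reaching 50%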;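 also: 0% = median of the neutral control wells and 100% = twice that signal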
HSF1 inhib: HSF1 inhibition. NIH3T3-HGL HSE-luciferase, MG132-induced, luminescence 8 h; hits give low values. activity change, negative = inhibition, % at 7.5 µM (by protocol). actives 0.77% (n = 300,000);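 active = more than half of replicate wells show activity change below -50%, luminescence cut by over half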;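 also: luciferase reports HSF-1 transcriptional activity via heat shock element; 0% = median of DMSO wells and -100% = zero luminescence signal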
* hit, by the source's call; ? = inconclusive; . = no result shown.

SMILES | NR0B1 inh | GAA850 FXN act | AHR act | HSF-1 act | HSF1 inhib
COc1ccc(CN(C)C(=O)CCNS(=O)(=O)c2ccccc2)c(OC)c1 | 2 | 1 | . | . | .
CCNc1nc(NCC)n2c(SCC(=O)c3ccccc3Cl)nnc2n1 | -1 | -1 | 1 | 32 | 11
CN(c1nc2nonc2nc1NC1CC1)C1CCOC1 (centres undefined) | 0 | 1 | 2 | 3 | -1
COc1ccccc1/C=C/c1ccc2cccc(O)c2n1 | 3 | 5 | 75* | 18 | -6
Cc1ccc(NS(=O)(=O)c2cc(Br)cnc2N)cc1C | 0 | 1 | 3 | 47 | 20
O=C(CSc1ccccc1F)NCC1(N2CCCCC2)CCCCC1 | 1 | 2 | 0 | . | .
O=C(CSCc1ccc(C(=O)O)cc1)Nc1ccccc1 | 5.1* | 1 | 3 | -10 | 1
O=C(O/N=C(\c1ccccc1)c1ccccn1)c1ccc(Cl)c(Cl)c1 | -1 | 0 | 1 | 62* | 15
CCOc1ccc(CC(=O)C2C(=O)CCCC2=O)cc1OCC | 0 | -1 | 3 | -12 | -10
CCN1CCN(CCn2c(=S)[nH]c3ccccc3c2=O)CC1 | 0 | 1 | 5 | 0 | -9
CCOCCOC(=O)c1[nH]c2c(c1C)C(=O)CC(c1ccccc1)C2 (centres undefined) | -2 | 2 | 26 | -36 | -25
O=C(N/N=C\c1cn[nH]c1-c1ccccc1)c1cccnc1 | 0 | 0 | 72* | 7 | -2
O=C(Nc1ccnn1C1CCN(C(=O)CCc2ccc(F)cc2)CC1)C1CCOC1 (centres undefined) | 2 | 4 | 0 | 4 | -2
COc1ccc(NC(=O)c2oc3ccccc3c2C)c(OC)c1 | 0 | 2 | 58* | 28 | 0
Cc1ccc(C2=CC(c3cccs3)n3nnnc3N2)cc1 (centres undefined) | 1 | 5 | 42 | 19 | 10
CNC(=S)N(CCc1c(C)[nH]c2ccc(C)cc12)Cc1cc(OC)c(OC)c(OC)c1 | -1 | 1 | 18 | -73 | -66*
CC(/C=N/NC(=O)c1ccccc1F)=C\c1ccccc1 | 1 | 3 | -5 | 33 | 18
C/C(=N\Nc1cccc2cccnc12)c1ccccn1 | -1 | 2 | 47* | 49 | 15
COc1cc(/C=N\NC(=O)c2sc(N)nc2C)cc(OC)c1OC | 2 | 3 | 62* | -13 | 5
CN1CCC(N(C)C(=S)NC(=O)c2cc(-c3cccc(Br)c3)nc3ccccc23)CC1 | 0 | 2 | 3 | 0 | -4
Cc1cc2nc(-c3ccc(SCC(=O)N4CCOCC4)nc3)[nH]c2cc1C | -2 | -4 | 60* | 16 | 15
O=C(CCCCl)NC(=S)Nc1ccc(N2CCOCC2)cc1 | . | 1 | 0 | -42 | -35
O=c1c2ccccc2nnn1CSc1ncnc2ccccc12 | 0 | 0 | 10 | 112* | 78
CCN1C(=O)c2ccccc2S(=O)c2ccc(C(=O)N3CCCC3)cc21 (centres undefined) | 1 | 2 | 1 | -88 | -85*
CC(=O)c1c(C)[nH]c(C2=NNC(=NCc3ccccc3)SC2)c1C | 2 | 1 | 8 | -13 | 0
SMILES | NR0B1 inh | GAA850 FXN act | AHR act | HSF-1 act | HSF1 inhib
CN(C)S(=O)(=O)c1cccc(COC(=O)CNC(=O)c2ccc(Br)o2)c1 | 0 | -1 | . | . | .
C/C(=N\Nc1nc(C)cc(-c2ccccc2)n1)c1ccc(C)o1 | 2 | 0 | 47* | ? | 10
CCOC(=O)Nc1ccc(S(=O)(=O)N2CCC(c3nc4ccccc4[nH]3)CC2)cc1 | 1 | 1 | . | . | .
Cc1ccc(Oc2ccc(Cl)cc2NC(=O)c2ccc(F)cc2F)cc1 | 6.0* | 2 | 15 | -3 | -2
O=C(COC(=O)C1(c2ccccc2F)CCCC1)N1CCc2ccccc21 | -1 | 3 | 3 | -64 | -61*
CC(C)c1ccccc1NC(=O)Nc1ccc2c(c1)OCO2 | -1 | 0 | 56* | 11 | -1
C=C(C)CN(CC)c1nc(N)c2c(N)nc3c(c2c1C#N)CC(=O)N3C12CC3CC(CC(C3)C1)C2 | -1 | 0 | 6 | 55* | 18
c1ccc(-n2ncc3c(NC4CCCCCC4)ncnc32)cc1 | 5.9* | 2 | -6 | 28 | 29
COc1cc(NC(=O)c2ccccc2)c(OC)cc1Cl | 0 | -3 | 69* | 3 | 3
CCOC(=O)C1=C(C)Nc2nc3ccccc3n2C1c1ccncc1 (centres undefined) | 1 | -2 | 12 | 80* | 41
CCOC(=O)c1c(C)n(C)c2ccc(OC)c(NC(=O)CCN3CCC(Cc4ccccc4)CC3)c12 | 0 | 0 | 66* | 14 | 1
CC(C)NC(=O)c1cc(C2CCCCN2S(=O)(=O)c2ccc(F)cc2F)on1 (centres undefined) | . | -1 | . | . | .
COc1cc(C(=O)NCc2nnc(SCC(=O)N3CCOCC3)o2)cc(OC)c1OC | -1 | 4 | 0 | 26 | -4
O=C(c1ccc(Cl)cc1Cl)C1(n2cncn2)Oc2ccccc2C1O (centres undefined) | -1 | 3 | 66* | 16 | 10
COC(=O)c1ccc(COc2ccc(/C=N/N3CCN(C)CC3)cc2)cc1 | 1 | 5 | 18 | -7 | -14
CCc1ccc(NC(=O)CCn2c(=O)c3cccn3c3ccccc32)cc1 | 0 | -2 | 50* | 10 | 6
O=C(NCc1ccccc1F)C1CCCN1S(=O)(=O)c1ccc(Cl)cc1 (centres undefined) | -3 | 0 | 0 | 6 | -3
O=C(Nc1ccc2c(c1)C(=O)NC2=O)c1cccc(C(F)(F)F)c1 | 0 | 1 | 53* | 28 | -3
C/C(=N\Nc1ccc(S(N)(=O)=O)cc1[N+](=O)[O-])c1ccccc1O | 1 | 1 | 1 | 0 | -4
c1ccc2sc(NN=C3CCCCCC3)nc2c1 | 1 | 0 | 51* | 6 | 9
CCOC(=O)C1(C)CCN1C(=O)c1ccc(C(F)(F)F)cc1 (centres undefined) | . | 0 | . | . | .
CCN1CCN(Cc2ccc(NC(=O)c3cc(NC(=O)c4cc5cccc(OC)c5o4)cc(OC)c3)cc2C(F)(F)F)CC1 | 0 | 0 | 16 | -4 | -3
O=C(NN1C(=O)/C(=C\c2cccnc2)SC1=S)c1ccco1 | 0 | 3 | 5 | 1 | -2
O=C(c1cccn2c(=O)c3ccccc3nc12)N1CCN(c2ccccn2)CC1 | -1 | -1 | 2 | 17 | 6
